Sampled rows, rich in hits. Any-hit rate of the full collection: about 4%.
RecA splice inh – blocks M. tuberculosis RecA intein splicing | cell-free RecA intein splicing, fluorescence | P9WHJ3 | inhibition, % (test concentration not listed) | 0.75% of 290,000 active | AID 2221; in the data active means inhibition above about 30%
Target sequence (P9WHJ3 whole entry, looked up, canonical isoform): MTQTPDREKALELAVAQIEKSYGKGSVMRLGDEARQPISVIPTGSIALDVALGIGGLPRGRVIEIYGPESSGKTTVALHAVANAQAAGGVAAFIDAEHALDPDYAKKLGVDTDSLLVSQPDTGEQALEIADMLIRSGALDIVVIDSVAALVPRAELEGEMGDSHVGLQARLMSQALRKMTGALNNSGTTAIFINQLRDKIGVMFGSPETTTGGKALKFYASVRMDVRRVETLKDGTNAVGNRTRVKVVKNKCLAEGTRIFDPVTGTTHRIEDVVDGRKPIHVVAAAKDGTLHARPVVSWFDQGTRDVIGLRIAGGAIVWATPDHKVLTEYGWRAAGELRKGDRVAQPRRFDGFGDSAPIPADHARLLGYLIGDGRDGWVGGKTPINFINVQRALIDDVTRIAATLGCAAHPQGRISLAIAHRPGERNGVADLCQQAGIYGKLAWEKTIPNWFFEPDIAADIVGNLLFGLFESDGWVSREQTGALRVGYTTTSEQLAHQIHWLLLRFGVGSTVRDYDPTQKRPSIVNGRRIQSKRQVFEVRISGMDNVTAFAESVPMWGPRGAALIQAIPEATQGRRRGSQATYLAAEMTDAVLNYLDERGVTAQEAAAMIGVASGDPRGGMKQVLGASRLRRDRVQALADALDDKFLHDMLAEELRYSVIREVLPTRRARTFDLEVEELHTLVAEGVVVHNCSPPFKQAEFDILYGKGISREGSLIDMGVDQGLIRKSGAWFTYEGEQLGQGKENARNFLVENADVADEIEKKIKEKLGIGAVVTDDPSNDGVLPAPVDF
Mtb FBA inh – inhibitors of M. tuberculosis fructose-bisphosphate aldolase. 2.3% of 360,000 active. purified M. tuberculosis FBA, fluorescence read-out. inhibition, % at 1 µM. AID 588726
Rv3671c inh – inhibitors of M. tuberculosis serine protease Rv3671c; 0.048% of 320,000 active; AID 2606; inhibition, % at 5.96 µM; P9WHR9; in the data active means inhibition above about 38%;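 further: extracellular domain of Rv3671c used as enzyme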
Mtb UGM inh – Mtb UDP-galactopyranose mutase inhibition | AID 504406 | 0.06% of 320,000 active | purified UGM, fluorescence polarization probe displacement | inhibition, % at 10 µM | P9WIQ1; in the data active means inhibition above about 10%, passing the limit was not always enough
Mtb betalactam – beta-lactam sensitization of Mtb H37Rv; M. tuberculosis H37Rv growth with meropenem, percent inhibition; inhibition, % at 25 µM; 0.27% of 330,000 active; AID 434955; call rule not given here;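 further: growth measured after seven days incubation then overnight dye step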
GDH-TPI counter-1 – inhibits GDH-TPI coupling enzymes, artifact for Mtb FBA screen. 1.2% of 360,000 active. GDH-TPI coupled enzyme counterscreen, NADH absorbance. inhibition, % at 4.8 µM; in the data active means inhibition above about 30%
Mtb FBA confirm – confirmation of M. tuberculosis fructose-bisphosphate aldolase inhibitors. shares compounds with Mtb FBA inh. AID 651616. 78% of 5,600 active. inhibition, % at 1 µM. purified M. tuberculosis FBA, fluorescence read-out
GDH-TPI counter-2 – GDH-TPI inhibition counter-screen for FBA inhibitors; shares compounds with Mtb FBA inh; GDH-TPI coupled enzyme counterscreen, fluorescence; inhibition, % at 1 µM; 81% of 5,600 active; AID 652141; in the data active means inhibition above about 10%
GDH-TPI DR – GDH-TPI dose response counter-screen for Mtb FBA. 79% of 170 active. GDH-TPI coupled enzyme assay, fluorescence, artifact counterscreen. IC50, µM. shares compounds with Mtb FBA inh; call rule not given here
Hits are given with their value. Unless noted, no stated cut-off is given here; in the data, active means inhibition above about 27%; inactive means the rest.

`CN(C)CCCNC(=O)c1cccc(-c2ccc3nccn3c2)c1` gave Mtb FBA inh inactive and GDH-TPI counter-1 inactive.
For CCOC(=O)c1nc(-c2ccccc2)oc1N1CCOCC1 the results were RecA splice inh inactive, Mtb FBA inh 97.2, Rv3671c inh inactive, Mtb UGM inh inactive, Mtb betalactam inactive, GDH-TPI counter-1 inactive, Mtb FBA confirm 119.5 and GDH-TPI counter-2 94.6.
Screening COc1cccc2[nH]c(C(=O)NCCCN3CCCC3=O)cc12 returned RecA splice inh inactive, Mtb FBA inh 59.0, Rv3671c inh inactive, Mtb UGM inh inactive, Mtb betalactam inactive, GDH-TPI counter-1 inactive, Mtb FBA confirm 142.6 and GDH-TPI counter-2 115.5.
COc1ccc(C(=O)O/N=C2\C(=O)N(C)c3ccccc32)cc1 was read as Mtb FBA inh inactive, Rv3671c inh inactive, Mtb UGM inh inactive, Mtb betalactam inactive and GDH-TPI counter-1 inactive.
`CCOc1ccc(CCNC(=O)C(C)N2C(=O)CC(C)(C)Sc3ccccc32)cc1` (stereo unspecified) gave RecA splice inh inactive, Mtb FBA inh inactive, Rv3671c inh inactive, Mtb UGM inh inactive, Mtb betalactam inactive and GDH-TPI counter-1 inactive.
`Cc1cc2c(c(=O)n1Cc1cccnc1)C(c1ccccc1)C(C#N)=C(N)O2` (stereo unspecified) gave RecA splice inh inactive, Mtb FBA inh inactive, Rv3671c inh inactive, Mtb UGM inh inactive, Mtb betalactam inactive and GDH-TPI counter-1 inactive.
Screening Cc1ccc(S(=O)(=O)c2cc3c(=O)n4ccccc4nc3n(C)c2=N)cc1 returned RecA splice inh inactive, Mtb FBA inh 40, Rv3671c inh inactive, Mtb UGM inh inactive, Mtb betalactam inactive, GDH-TPI counter-1 inactive, Mtb FBA confirm 52 and GDH-TPI counter-2 42.
`C[C@]12c3[nH]c4cc(-c5ccco5)ccc4c3CCN1C(=O)[C@@H](CC(=O)NCCCn1ccnc1)C[C@@H]2C(=O)N1CCOCC1` gave Mtb FBA inh 28.5, GDH-TPI counter-1 inactive, Mtb FBA confirm inactive and GDH-TPI counter-2 inactive.
`N#Cc1c2c(c(NCc3ccco3)n3c1nc1ccccc13)CCC2` gave RecA splice inh inactive, Mtb FBA inh 90.1, Rv3671c inh inactive, Mtb UGM inh inactive, Mtb betalactam inactive, GDH-TPI counter-1 inactive, Mtb FBA confirm active and GDH-TPI counter-2 active.
For Cn1c(/C=N/O)nc2ccccc21 the results were RecA splice inh inactive, Mtb FBA inh 52, Rv3671c inh inactive, Mtb UGM inh inactive, Mtb betalactam inactive, GDH-TPI counter-1 inactive, Mtb FBA confirm inactive and GDH-TPI counter-2 10.
For Oc1ccccc1C=Nc1cccc2ccccc12 the results were RecA splice inh inactive, Mtb FBA inh 42, Rv3671c inh inactive, Mtb UGM inh inactive, Mtb betalactam inactive, GDH-TPI counter-1 inactive, Mtb FBA confirm inactive, GDH-TPI counter-2 inactive and GDH-TPI DR 9.3.
Screening O=C1C(c2c(O)[nH]c3ccccc23)=Nc2ccccc21 returned RecA splice inh inactive, Mtb FBA inh inactive, Rv3671c inh inactive, Mtb UGM inh inactive, Mtb betalactam inactive and GDH-TPI counter-1 inactive.
`Cc1ccc(-c2ccc(C(=O)NCc3ccccc3)o2)c2ccccc12` gave RecA splice inh inactive, Mtb FBA inh 61, Rv3671c inh inactive, Mtb UGM inh inactive, Mtb betalactam inactive, GDH-TPI counter-1 inactive, Mtb FBA confirm 120 and GDH-TPI counter-2 74.
`CCOc1ccccc1C1NC(=O)CCC1[N+](=O)[O-]` (stereo unspecified) gave RecA splice inh inactive, Mtb FBA inh inactive, Rv3671c inh inactive, Mtb UGM inh inactive, Mtb betalactam inactive and GDH-TPI counter-1 inactive.
`CCC(C)C(=O)Nc1nnc(-c2cccs2)s1` (stereo unspecified) gave Mtb FBA inh 32.5, Rv3671c inh inactive, Mtb UGM inh inactive, Mtb betalactam inactive, GDH-TPI counter-1 inactive, Mtb FBA confirm 51.0 and GDH-TPI counter-2 46.9.
For COc1cc(C#Cc2c(-c3ccccc3OC)oc3ccccc23)cc(OC)c1 the results were Mtb FBA inh 34.4, Rv3671c inh inactive, Mtb UGM inh inactive, Mtb betalactam inactive, GDH-TPI counter-1 inactive, Mtb FBA confirm inactive and GDH-TPI counter-2 inactive.
Cc1c(C(=O)Nc2ccc(Cl)cc2)c2ccccn2c1CCc1ccncc1 was read as RecA splice inh inactive, Mtb FBA inh 31.6, Rv3671c inh inactive, Mtb UGM inh inactive, Mtb betalactam inactive, GDH-TPI counter-1 inactive, Mtb FBA confirm inactive, GDH-TPI counter-2 inactive and GDH-TPI DR 0.974.
Screening COc1ccc(-c2nc3ccc(C)cn3c2Cc2cccc(Cl)c2)cc1OC returned Mtb FBA inh 33, Mtb FBA confirm 107 and GDH-TPI counter-2 76.
`COCC(C)N=Cc1c(O)[nH]c2ccccc12` (stereo unspecified) gave RecA splice inh inactive, Mtb FBA inh inactive, Rv3671c inh inactive, Mtb UGM inh inactive, Mtb betalactam inactive and GDH-TPI counter-1 inactive.
`COC(=O)N=Nc1c(O)[nH]c2ccc(Br)cc12` gave RecA splice inh inactive, Mtb FBA inh inactive, Rv3671c inh inactive, Mtb UGM inh inactive, Mtb betalactam inactive and GDH-TPI counter-1 inactive.
For CC(=O)c1cccc(CN2CCC(CO)(CCOc3ccccc3)CC2)c1 the results were RecA splice inh inactive, Mtb FBA inh inactive, Rv3671c inh inactive, Mtb UGM inh inactive, Mtb betalactam inactive and GDH-TPI counter-1 inactive.
`CCC1(O)CC(c2ccccc2)=NN1C(=O)c1ccccc1F` (stereo unspecified) gave RecA splice inh inactive, Mtb FBA inh inactive, Rv3671c inh inactive, Mtb UGM inh inactive, Mtb betalactam inactive and GDH-TPI counter-1 inactive.
CC(=O)Nc1ccc(C2CC(c3ccc(Cl)cc3)=NN2c2ccccc2)cc1 (stereo unspecified) was read as RecA splice inh inactive, Mtb FBA inh inactive, Rv3671c inh inactive, Mtb UGM inh inactive, Mtb betalactam inactive and GDH-TPI counter-1 inactive.
Screening CCOC(=O)N1CCN(C(=O)Nc2ccc3nc(C)c(C)nc3c2)CC1 returned RecA splice inh inactive, Mtb FBA inh 43, Rv3671c inh inactive, Mtb UGM inh inactive, Mtb betalactam inactive, GDH-TPI counter-1 inactive, Mtb FBA confirm active and GDH-TPI counter-2 active.
`Cn1c(=O)c(=O)n(C)c2cc(N3CCOCC3)c(NS(=O)(=O)c3ccc(Br)cc3)cc21` gave RecA splice inh inactive, Mtb FBA inh inactive, Rv3671c inh inactive, Mtb UGM inh inactive, Mtb betalactam inactive and GDH-TPI counter-1 inactive.

Screens deposited in PubChem BioAssay by several laboratories.
